# Compounds with a hit are over-represented: about 11% of the library has one in this group of screens.
# Pf growth 48h = inhibits P. falciparum growth in the first generation, 48 h | P. falciparum luciferase growth in erythrocytes, 48 h | Potency, µM (series often up to 28.7 µM), usual class: inhibitors | actives 5.9% (n = 310,000)
#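 Compounds are pin-transferred into medium, infected erythrocytes (2% hematocrit, 0.1% parasitemia final) are added, and plates sit one parasite generation at 37 C in 5% CO2. Detection reagent is then added and luminescence measured.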
# AMA1 RON2 block = inhibitors of Plasmodium falciparum AMA1-RON2 interaction; Potency, µM (titrated, usually from 58.2 µM), most hits filed as inhibitors; actives 0.2% (n = 360,000); AID 720542; AlphaScreen AMA1-biotinylated RON2 peptide binding; note: nearly all actives have a fitted effect of over 45% in size
#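 AMA1 (3D7) with his tag at 25 nM final met compounds first, then biotinylated RON2 peptide at 25 nM; detection used donor plus acceptor beads, 10 µg/mL apiece, read by AlphaScreen after 30 min at room temperature.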
# Sm TGR block = S. mansoni TGR enzyme inhibition; Q962Y6; purified TGR, DTNB reduction, TNB absorbance 405 nm; Potency, µM (series often up to 114 µM), most hits filed as inhibitors; actives 3% (n = 360,000); note: nearly all actives have a fitted effect of over 60% in size
#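 First, TGR (20 nM dispensed) and NADPH were mixed with compound. Second, a 15 min room-temperature incubation followed. Third, further NADPH and then DTNB were added to start the reaction. Finally, TNB absorbance was monitored kinetically.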
# Pf growth 96h = P. falciparum growth inhibition at 96 hour, primary screen for plastid delayed-death inhibitors. actives 6.9% (n = 320,000). AID 504834. P. falciparum luciferase reporter growth, 96 h. Potency, µM (top dose mostly 28.7 µM), usual class: inhibitors
#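 Delayed-death screen, second-generation endpoint: infected erythrocytes, 2% hematocrit, 0.05% parasitemia final; 96 hours at 37 C, 5% CO2; luciferase detection reagent; luminescence decrease equals reduced growth.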
# NS1 function inh = inhibitors of influenza NS1 protein function; Potency, µM (titrated, usually from 46.1 µM); AID 2326; actives 0.4% (n = 270,000); calls by dose curve; note: actives are rising curves; nearly all actives have a fitted effect of over 50% in size
#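 OD600 was taken as the measure of yeast growth restored by compound in an NS1-expressing S. cerevisiae strain. Cells had been washed out of glucose medium and diluted 1:100 into galactose -URA medium, pH 6.0.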
# Numbers stand for hits; 0 = inactive; ? = inconclusive; - = no result shown; [ ] = another dose, or the depositor's remark. Unless noted, calls come from the whole dose curve; as a rule, active = well fitted curve in the direction sought with a large enough effect; inconclusive = small, poorly fitted or top-dose-only effect, or another doubt; inactive = no such curve, though single readings can be large; an effect the other way counts as inactive or inconclusive.
SMILES,Pf growth 48h,AMA1 RON2 block,Sm TGR block,Pf growth 96h,NS1 function inh
OC1CCCN(Cc2nc(Cc3ccccc3Cl)no2)C1 (centres undefined),0,0,0,10µM,0
C/C(=C\c1ccc(Br)cc1)C(=O)c1c(C)cc(C)[nH]c1=O,0,0,0,10µM,0
CN(C)c1ncc(C(=O)NCc2ccccc2Cl)cn1,-,-,0,-,-
CCCCNS(=O)(=O)c1ccc(NC(=O)c2c(-c3ccccc3Cl)noc2C)cc1,-,0,0,5.22µM,0
Cc1ccc2nc3[nH]c(=O)[nH]c(=O)c3c(N)c2c1,-,0,-,-,-
CCC[C@@H]1C[C@@H](C(=O)N[C@@H]([C@H]2O[C@H](SC)[C@H](O)[C@@H](O)[C@H]2O)[C@@H](C)O)N(C)C1,2.69µM,-,-,0.169µM,-
Cc1ccc(CSC2=Nc3ccccc3C3=NC(=O)CN23)cc1,?,0,0,?,?
O=C(Nc1ccc(N2CCN(C(=O)c3ccco3)CC2)cc1)c1ccco1,0,0,0,?,0
C/C(=N/NC(=O)C1CCN(S(=O)(=O)c2ccc(C)cc2)CC1)c1cccc([N+](=O)[O-])c1,0,0,0,0,0
CSc1nc2nc(-c3ccccc3)cc(C(F)(F)F)n2n1,4.15µM,0,0,0,0
Cc1ccsc1/C=N\NC(=O)c1n[nH]c2c1CCC2,0,0[11.6 µM],0,10.4µM,0
Cc1cnc(CNC(=O)CC2C(=O)NCCN2Cc2cccc(F)c2F)cn1 (centres undefined),0,0,17.8µM,?,0
COC1=C(Nc2ccc(OC)cc2)C(=O)c2ccccc2C1=O,2.33µM,12.6µM,0,?,0
CCc1ccc(C2c3c(-c4ccccc4)n[nH]c3C(=O)N2c2ccc(C(=O)O)cc2)cc1 (centres undefined),-,-,0,-,-
COc1cc(/C=N/NC(=O)c2ccoc2C)cc(OC)c1O,0,0,0,2.6µM,0
CCOc1ccccc1NC(=O)c1nc(S(=O)(=O)Cc2ccccc2)ncc1Cl,0,0,3.55µM,?,0
CC(C)c1ccc(-n2c(-c3ccccc3)c[n+]3c2CCc2ccccc2-3)cc1,1.04µM,0,0,0.828µM,-
CCOc1cccc(/C=N/N=C/c2cccc(OCC)c2O)c1O,0,0,0,0,0
COc1ccc(C2=NOC(C(=O)Nc3ccc(C)cc3)C2)cc1OC (centres undefined),-,0,0,0,0
CCOC(=O)N1CCC(NC(=O)c2ccc3c(c2)N(Cc2ccccc2)CCS3)CC1,-,0,0,?,0
O=[N+]([O-])c1ccc(SCCO)nc1SCCO,?,0,0,0,0
Cc1ccc2c(C(=O)CN3CC(C)CC(C)C3)c(C)[nH]c2c1 (centres undefined),?,-,14µM,?,0
CC(=O)c1c(C(C)=O)c(C)n(-c2nc(-c3ccc(C)c(C)c3)c(C)s2)c1C,12µM,0,0,0,0
CC(=O)Nc1ccc(OC(=O)c2cc3cc(Br)ccc3oc2=O)cc1,0,0,0,4.1µM,0
Cn1c(=O)c2cc(NC(=S)NC3CCCCC3)ccc2n1Cc1ccc(Cl)cc1,-,0,-,-,-
SMILES,Pf growth 48h,AMA1 RON2 block,Sm TGR block,Pf growth 96h,NS1 function inh
Cc1ccccc1OCc1nc2c3c(ncn2n1)-c1ccccc1CC31CCCC1,?,0,0,5.2µM,0
CCC(=O)N1CCC1(C)C(=O)Nc1ccc2nc(C)ccc2c1 (centres undefined),-,0,-,-,-
CC(=O)N1CC2(CC(=O)OC(C)C)CN(C(C)=O)CC(CC(=O)OC(C)C)(C1)C2=O,0,0,0,12µM,0
CC(C)CC(=O)NC(=S)Nc1ccc(N2CCOCC2)c(Cl)c1,?,0,?,0,0
Cc1noc(C)c1CSCC(=O)Nc1ccc(S(=O)(=O)C(F)F)cc1,0,0,0,4.7µM,-
Cc1c(Cl)cccc1NC(=O)CNS(=O)(=O)c1cccs1,-,-,0,-,-
